Measurements from PubChem BioAssay.

Test: calcein-AM signal in unstimulated myeloma cells – cell-based, calcein-AM fluorescence, 48 h, PK04 Diversity Set, profiling panel (AID 1166);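 further: cells grown under basal conditions without added stimulus; test concentration not given here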
Conditions: RPMI8226 myeloma viability, higher = more signal
Molecule `COC(=O)[C@@]1(Cc2ccc(OC)cc2)[C@H]2c3cc(C(=O)N4CCCC4)n(CCc4ccccn4)c3C[C@H]2CN1C(=O)c1ccccc1` has a z-score of -1.7.
With `CC(=O)N1Cc2ccccc2C[C@@]2(N=C(c3ccc(OCCCO)cc3)O[C@H]2c2ccccc2)C1=O` the z-score was -3.36.
For `CC(C)NC(=O)[C@@]1(c2ccc([N+](=O)[O-])cc2)CC(=O)N(C(C)C)[C@@H]1c1ccc(CO)cc1`, the z-score was 1.38.
In the case of `CC(C)C(O)C1C=CC2C(=O)N(C)C(=O)C2N1N1CCCCC1` (stereo not given), the z-score is reported as -1.34.
`CCCC[C@@H]1C[C@H]1[C@@H](NC(=O)c1ccccc1)c1ccccc1` showed a z-score of -1.48.
In the case of `CCN(CC)c1ccc(N2CC=CC34O[C@@H]5/C=C\CCCOC(=O)C5[C@H]3C(=O)N(CCCO)[C@@H]4C2=O)cc1` (stereo not given in full), the z-score is reported as -0.0911.
Work on `COc1ccc(C(O)C2C=CC3C(=O)N(c4ccccc4)C(=O)C3N2Nc2ccccc2)c2ccccc12` (stereo not given) yielded a z-score of -0.858.
With `O=[N+]([O-])c1ccc(C[n+]2ccc(CCCO)cc2)o1` the z-score was -2.35.
With `C[N+](C)(C)CCCCNC(=O)[C@H]1C[C@H]2C(=O)N3CCC[C@H]3C(=O)N2[C@H]1c1ccc(O)cc1` the z-score was -0.772.
In the case of `COCCOC(=O)N1C(=O)[C@@]2(c3ccccc31)[C@H](C(=O)N1CCCCCCC1)[C@H]1C(=O)O[C@H](c3ccccc3)[C@H](c3ccccc3)N1[C@@H]2c1ccccc1OCCO`, the z-score is reported as -1.84.
`C=CCC(OC(C)=O)[C@@H]1[C@@H](N(Cc2ccc(-c3ccccc3)cc2)C(=O)c2ccc(C)cc2)c2cc(OCCCO)ccc2N1C(=O)Cc1ccc(OC)cc1` (stereo not given in full) showed a z-score of 0.815.
`COC(=O)[C@@]1(Cc2ccc(OC)cc2)[C@H]2c3cc(C(=O)N4CCCC4)n(C[C@H](O)CO)c3C[C@H]2CN1C(=O)c1ccccc1` gave a z-score of 0.197.
For `O=C1O[C@H](c2ccccc2)[C@H](c2ccccc2)N2[C@H]1[C@@H](C(=O)NC[C@H](O)c1ccccc1)[C@]1(C(=O)Nc3ccc(C#CC4=CCCCC4)cc31)[C@H]2c1ccc(O)cc1`, the z-score was -3.47.
For `COc1ccc([Si](C)(C)[C@@H]2[C@@H](CCO)O[C@]3(C(=O)N(Cc4ccccc4)c4ccc(N(C=O)c5ccccc5)cc43)[C@H]2C)cc1`, the z-score was -3.38.
`COc1cc(NN2C(C(O)c3ccccc3)C=CC3C(=O)N(c4ccccc4)C(=O)C32)cc(OC)c1OC` (stereo not given) showed a z-score of 0.0985.
For `CN(C)CCCCNC(=O)[C@@H]1C[C@@H]2C(=O)N[C@@H](CCCCN)C(=O)N2[C@@H]1c1cccc(OCCO)c1`, the z-score was 0.376.
Work on `COc1c(C)cc(-c2cc3c(c(-c4ccccc4)n2)[Si](C(C)C)(C(C)C)O[C@H]3c2ccccc2)cc1C` yielded a z-score of -1.98.
Molecule `[N-]=[N+]=NCc1ccccc1C[C@]1(C(=O)NCc2ccccc2)COC(c2ccc(OCCCO)cc2)=N1` has a z-score of -4.32.
In the case of `C=CCOC(=O)[C@@H]1[C@H]2C(=O)O[C@H](c3ccccc3)[C@H](c3ccccc3)N2[C@H](c2ccc(OCCOC(=O)[C@H]3C[C@H]4C(=O)N[C@@H](CCCC[N+](C)(C)C)C(=O)N4[C@H]3c3cccc(OCCO)c3)cc2)[C@@]12C(=O)Nc1ccc(I)cc12`, the z-score is reported as 0.437.
Molecule `O=C1OCC=C[C@H]2OC34C=CCN(c5ccc(Cl)cc5)C(=O)[C@H]3N(CCCO)C(=O)[C@@H]4[C@@H]12` (stereo not given in full) has a z-score of -0.802.
`O=c1cccc(-c2ccccc2)o1` showed a z-score of -0.664.
With `C=C(COC)C(=O)CC[C@H](OC(=O)c1cccnc1)c1ccccc1OCCO` the z-score was -3.76.
For `CCCCCN1CC=CC23O[C@@H]4C=CCCOC(=O)C4[C@H]2C(=O)N(CCCO)[C@@H]3C1=O` (stereo not given in full), the z-score was -0.0158.
Work on `CCN(CC)c1ccc(N2CC=CC34O[C@@H]5C=CCOC(=O)[C@@H]5[C@H]3C(=O)N(CCCCCO)[C@@H]4C2=O)cc1` (stereo not given in full) yielded a z-score of 0.199.
Molecule `C#C[C@H]1Oc2ccccc2S(=O)(=O)N2CCC[C@@H]12` has a z-score of -0.446.
For `O=C1C2C=CC(C(O)c3ccc(B(O)O)cc3)N(Nc3ccc([N+](=O)[O-])cc3)C2C(=O)N1c1ccccc1` (stereo not given), the z-score was -4.09.
`O=C1OCCC/C=C\[C@H]2OC34C=CCN(CCN5CCOCC5)C(=O)[C@H]3N(CCO)C(=O)[C@@H]4C12` (stereo not given in full) showed a z-score of -0.832.
In the case of `CC(=O)n1cc(C(O)C2C=CC3C(=O)N(c4ccccc4)C(=O)C3N2Nc2ccc(C#N)cc2)c2ccccc21` (stereo not given), the z-score is reported as -0.434.
With `COc1ccc(C(=O)Nc2cccc(CN3C(=O)[C@@]4(O[C@@H](CCn5cc([C@H](O)c6ccccc6)nn5)[C@H]([Si](C)(C)c5ccc(OC)cc5)[C@H]4C)c4ccccc43)c2)cc1` the z-score was -3.6.
In the case of `COC(=O)[C@@]1(Cc2ccc(F)cc2)[C@H]2c3cc(C(=O)N4CCCC4)n(CCc4ccc(OC)c(Br)c4)c3C[C@H]2CN1C(=O)c1ccccc1`, the z-score is reported as -4.69.
`CC(C)N1C(=O)c2ccccc2[C@](C)(C(=O)NC2CC2)[C@@H]1c1ccc(CO)cc1` gave a z-score of 0.27.
`CCCNC(=O)[C@@]1(C)c2ccccc2C(=O)N(Cc2ccc(OC(F)(F)F)cc2)[C@H]1c1ccc(CO)cc1` gave a z-score of -0.0542.
With `C=CCC(OC(C)=O)[C@@H]1[C@@H](N(Cc2ccc(-c3cccc(C(F)(F)F)c3)o2)C(=O)Cc2ccc(OC)cc2)c2cc(OCCCO)ccc2N1C(=O)Cc1ccc(OC)cc1` (stereo not given in full) the z-score was -1.02.
Molecule `COC(=O)[C@@]1(Cc2ccccc2)[C@H]2c3cc(C(=O)N(C)C)n(Cc4cc(F)c(F)c(F)c4)c3C[C@H]2CN1C(=O)c1ccccc1` has a z-score of -4.67.
In the case of `C=C(C)[C@@H]1CC=C(C(O)C2C=CC3C(=O)N(Cc4ccccc4)C(=O)C3N2n2cnnc2)CC1` (stereo not given in full), the z-score is reported as -0.176.
